The campaign covered roughly 16,000 compounds. About 4,000 (25%) were called active. Inconclusive results (about 26%) are left out. Only a sample is shown. A number with no mark means an inactive call. Calls come from the whole dose curve; as a rule, active = well fitted curve in the direction sought with a large enough effect; inconclusive = small, poorly fitted or top-dose-only effect, or effect the other way; inactive = no such curve, though single readings can be large or run the other way.
These compounds were tested against Cytochrome P450 2C9 (Homo sapiens) (UniProt P11712) (assay: Cytochrome panel assay with activity outcomes). Conditions: recombinant CYP, pro-luciferin dealkylation, luminescence, p450-cyp2c9; series mostly up to 57.1 µM; activity, negative = inhibition: at the top concentration.
Sequence of Cytochrome P450 2C9 (Homo sapiens) (P11712 whole entry, looked up): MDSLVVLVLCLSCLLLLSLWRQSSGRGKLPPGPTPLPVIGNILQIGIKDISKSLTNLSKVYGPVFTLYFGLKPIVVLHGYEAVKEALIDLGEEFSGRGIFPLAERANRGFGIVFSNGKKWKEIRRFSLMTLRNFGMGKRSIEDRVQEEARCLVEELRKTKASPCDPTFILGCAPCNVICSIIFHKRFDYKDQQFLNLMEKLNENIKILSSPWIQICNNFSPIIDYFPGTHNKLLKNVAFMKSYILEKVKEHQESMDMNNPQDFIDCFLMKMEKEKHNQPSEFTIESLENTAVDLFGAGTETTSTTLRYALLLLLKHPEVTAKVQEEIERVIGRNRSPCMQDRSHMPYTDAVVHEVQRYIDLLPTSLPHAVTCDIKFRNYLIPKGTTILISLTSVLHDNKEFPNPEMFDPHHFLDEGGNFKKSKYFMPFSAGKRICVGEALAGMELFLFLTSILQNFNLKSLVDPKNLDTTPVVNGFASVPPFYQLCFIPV
% is set by controls: 0 for no effect and ±100 for the full control effect.

Question: For `CCS(=O)(=O)N1CCC(C(=O)NCCCOC)CC1`, which “activity, negative = inhibition” value is on record?
Answer: Its value is -32.5%.

Question: With `CO[C@H]1COC(=O)C/C=C\[C@@H](C)COC(=O)[C@@H](OCc2ccccc2)/C=C\[C@@H]1C` as the compound, how does the activity, negative = inhibition read?
Answer: The activity, negative = inhibition was -24.9% [at 11.4 µM].

Question: How did the “activity, negative = inhibition” value turn out when `CCCC/C=C/C(NC(=O)c1ccc(-c2ccccc2)cc1)c1ccccc1` (stereo not drawn) was run?
Answer: Its value is 14.5%.

Question: `Cc1cc(C)cc(OCC(=O)NNC(=O)c2cc(C)[nH]n2)c1` was tested. Which AC50 did it give?
Answer: The AC50 was 28.2 µM (active).

Question: How did the “activity, negative = inhibition” value turn out when `CS(=O)(=O)N1CCC2(CCN(C(=O)Nc3cccc(C#N)c3)CC2)CC1` was run?
Answer: The value was -1.38%.

Question: For `O=C1C[C@H]2C(=O)[C@@H]1[C@@H](C(=O)O)[C@H]2C(=O)O`, which activity, negative = inhibition is on record?
Answer: Its activity, negative = inhibition is 19.5% [at 11.4 µM].

Question: How did the “activity, negative = inhibition” value turn out when `COc1ccc(NC(=O)N2CC[C@@]3(CCCN(S(C)(=O)=O)C3)C2)cc1` was run?
Answer: The value was 7.02%.

Question: For `O=S(=O)(c1cccc2nsnc12)N1CCCC1`, which AC50 is on record?
Answer: Its AC50 is 3.55 µM (active).

Question: How did the “activity, negative = inhibition” value turn out when `COCCCNC(=O)C1CC(=O)N(Cc2ccc(OC)cc2)C1` (stereo not drawn) was run?
Answer: The value was 7.71%.

Question: `COc1ccc2[nH]cc(CCNc3ncncc3-c3ccccc3C(F)(F)F)c2c1` was tested. Which AC50 did it give?
Answer: The AC50 was 0.1 µM (active).

Question: For `COCC(=O)N1CCC2(CCCN(c3ccncc3)C2)CC1`, which “activity, negative = inhibition” value is on record?
Answer: Its value is -17.3%.

Question: `c1ccc(CCc2cccnc2)nc1` was tested. Which “activity, negative = inhibition” value did it give?
Answer: Its value is -6.59% [at 11.4 µM].

Question: For `CN(C(=O)CN(CCO)CC(=O)N(C)C(C)(C)Cc1ccccc1)C(C)(C)Cc1ccccc1`, which “activity, negative = inhibition” value is on record?
Answer: Its value is -21.7% [at 25.6 µM].

Question: Which AC50 does the source give for `Nc1[nH]nc2nc3ccccc3nc12` here?
Answer: Its AC50 is 2 µM (active).

Question: For `Oc1ccccc1C1Nc2cccc3cccc(c23)N1`, which AC50 is on record?
Answer: Its AC50 is 8.91 µM (active).

Question: `CCOC(=O)c1ccc(-c2ccc(CO)o2)cc1` was tested. Which AC50 did it give?
Answer: The AC50 was 15.8 µM (active).

Question: For `CCn1c(N)nc2ccccc21`, which “activity, negative = inhibition” value is on record?
Answer: Its value is -20%.

Question: How did the “activity, negative = inhibition” value turn out when `COCCn1c(=O)c(C)nc2cnc(N3CCNCC3)nc21` was run?
Answer: The value was 16.1%.

Question: `CC(C)(C)C(=O)Nc1ccnc(-c2cccnc2)n1` was tested. Which AC50 did it give?
Answer: Its AC50 is 3.16 µM (active).

Question: `N[C@]1(C(=O)O)CCc2cc(P(=O)(O)O)ccc21` was tested. Which “activity, negative = inhibition” value did it give?
Answer: Its value is -9.65%.

Question: Which “activity, negative = inhibition” value does the source give for `CCOC(=O)Cc1cc(=O)n2[nH]c(C)c(C#N)c2n1` here?
Answer: Its value is -6.59%.

Question: `Cn1c(=O)c(-c2cccc(C#N)c2)nc2cnc(Oc3ccccc3)nc21` was tested. Which “activity, negative = inhibition” value did it give?
Answer: The value was 4.28%.

Question: Which AC50 does the source give for `COc1ccc(-c2n[nH]c(C)c2-c2ccc(Cl)cc2)c(O)c1` here?
Answer: The AC50 was 10 µM (active).

Question: For `O[C@@H](COc1cccc2ccccc12)CN1CCOCC1`, which activity, negative = inhibition is on record?
Answer: Its activity, negative = inhibition is 5.45% [at 11.4 µM].

Question: For `O=[N+]([O-])c1cc(Cl)cc2c1nc(NCCO)c1ccccc12`, which activity, negative = inhibition is on record?
Answer: Its activity, negative = inhibition is -0.585% [at 11.4 µM].

Question: How did the “activity, negative = inhibition” value turn out when `CC1CCN(c2ccc(/C=N/n3nnnc3N)cc2[N+](=O)[O-])CC1` was run?
Answer: Its value is -14.5%.

Question: For `Cc1ccc(C(c2nnnn2C2CCCC2)N2CCN3CCCC3C2)cc1` (stereo not drawn), which “activity, negative = inhibition” value is on record?
Answer: Its value is -15.1%.

Question: With `Cc1cc2cc3c(cc2nc1SCC(=O)Nc1c(C)cccc1C)CCC3` as the compound, how does the AC50 read?
Answer: The AC50 was 4.47 µM (active).

Question: For `NC(=S)Nc1ccc(Oc2ccc(NC(N)=S)cc2)cc1`, which AC50 is on record?
Answer: Its AC50 is 7.08 µM (active).

Question: Which “activity, negative = inhibition” value does the source give for `CC(=O)[C@H]1CC[C@@H]2[C@H]3CC=C4C[C@@H](O)CC[C@]4(C)[C@H]3CC[C@]12C` here?
Answer: Its value is 12% [at 25.6 µM].

Question: Which AC50 does the source give for `Cc1ccc(/C=N/NC(=O)c2cccs2)cc1[N+](=O)[O-]` here?
Answer: Its AC50 is 3.98 µM (active).

Question: How did the activity, negative = inhibition turn out when `CC(=O)OC[C@@H]1O[C@@H](O/N=C2/C[C@@H](O)[C@@H](O)[C@@H]3[C@H]4C(=O)N(c5ccc(F)cc5F)C(=O)[C@@H]4CC[C@H]23)[C@H](OC(C)=O)[C@H](OC(C)=O)[C@@H]1OC(C)=O` was run?
Answer: The activity, negative = inhibition was 29.1% [at 11.4 µM].

Question: How did the “activity, negative = inhibition” value turn out when `COc1cccc(C=NC=Nc2cccc(OC)c2)c1` was run?
Answer: The value was 22.6%.

Question: For `Nc1nc(=O)c2[nH]cnc2n1O`, which activity, negative = inhibition is on record?
Answer: The activity, negative = inhibition was -5.05% [at 11.4 µM].

Question: `O=C(NCCc1ccccc1)C(=O)NN=C1CCCC1` was tested. Which “activity, negative = inhibition” value did it give?
Answer: The value was -22.4%.

Question: `C=C(CC)C(=O)c1ccc(OCC(=O)O)c(Cl)c1Cl` was tested. Which AC50 did it give?
Answer: The AC50 was 0.631 µM (active).

Question: For `Cc1c(Br)c([N+](=O)[O-])nn1C(C)C(=O)Nc1nccs1` (stereo not drawn), which AC50 is on record?
Answer: Its AC50 is 3.55 µM (active).

Question: `O=C(Nc1ccccc1N1CCN(C(=O)c2ccc(Cl)cc2)CC1)c1cc(Br)ccc1Cl` was tested. Which AC50 did it give?
Answer: The AC50 was 3.98 µM (active).

Question: For `N#Cc1cccc(NC(=O)N2CC3(CCN(C(=O)c4ccco4)CC3)C2)c1`, which AC50 is on record?
Answer: The AC50 was “inactive”.

Question: For `CS(=O)(=O)c1ccccc1COC(=O)Nc1ccc(Cl)cc1`, which “activity, negative = inhibition” value is on record?
Answer: Its value is -21.7%.

Question: With `Cc1cc(NC(=O)C2CCCCC2)nc2c1c(=O)oc1ccccc12` as the compound, how does the AC50 read?
Answer: Its AC50 is 14.1 µM (active).

Question: With `O=C(O)CC(c1cccc2ccccc12)n1cccc1` (stereo not drawn) as the compound, how does the AC50 read?
Answer: The AC50 was 8.91 µM (active).

Question: How did the activity, negative = inhibition turn out when `C=CC1=C(C(=O)O)N2C(=O)[C@@H](NC(=O)/C(=N\OCC(=O)O)c3csc(N)n3)[C@@H]2SC1` was run?
Answer: Its activity, negative = inhibition is 6.6% [at 25.6 µM].

Question: Which “activity, negative = inhibition” value does the source give for `Cc1cccc(Cn2ncc(Cl)c(Cl)c2=O)c1` here?
Answer: Its value is -21.4%.

Question: Which “activity, negative = inhibition” value does the source give for `COCC(=O)N1CCC2(CC1)CN(Cc1ccc(C#N)cc1)C2` here?
Answer: Its value is -0.1%.

Question: How did the activity, negative = inhibition turn out when `O=c1ccnc(SCc2ccc(Cl)cc2)[nH]1` was run?
Answer: Its activity, negative = inhibition is -29.9% [at 11.4 µM].

Question: For `NC(=S)SCCC(=O)O`, which activity, negative = inhibition is on record?
Answer: Its activity, negative = inhibition is -6.98% [at 11.4 µM].

Question: For `O=C(O)[C@@H]1CCCN1Cc1cc2ccccc2c2ccccc12`, which activity, negative = inhibition is on record?
Answer: The activity, negative = inhibition was -0.145% [at 11.4 µM].
